Bioassay records as filed in PubChem BioAssay.
Most compounds without a hit are left out; they make up all but 11% or so of the library.
Tau ThT inhib = tau fibrillization inhibition (ThT binding) | P10636 | recombinant tau K18 P301L, heparin-induced fibrillization, ThT fluorescence | Potency, µM (doses to about 57.4 µM), usual class: inhibitors | 270,000 tested, 2.1% active | AID 1460; further: nearly all actives have a fitted effect of over 55% in size
Target sequence (P10636 561-689 P618L limits assumed): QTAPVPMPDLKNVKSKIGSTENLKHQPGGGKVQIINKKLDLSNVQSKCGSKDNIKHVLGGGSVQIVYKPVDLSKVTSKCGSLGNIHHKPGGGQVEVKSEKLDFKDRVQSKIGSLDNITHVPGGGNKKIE
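In this qHTS, human K18 P301L tau is incubated with compound and heparin for 6 hr at 37 C, and Thioflavin T fluorescence then reports fibril load.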
Tau fluor cs = counter-screen for tau fibril formation inhibitors; 280,000 tested, 0.93% active; tau K18 P301L Alexa594 fluorescence, heparin fibrillization; Potency, µM (top dose mostly 57.7 µM); further: nearly all actives have a fitted effect of over 55% in size
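Human tau K18 P301L (15 uM unlabeled, 0.24 uM Alexa 594-labeled) in 100 mM sodium acetate pH 7 with 20 uM heparin, 6 hr at 37 C. ThT 30 uM added, 1 hr ambient; Alexa 594 FP and total fluorescence read at 555/632 nm.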
Tau FP inhib = tau fibrillization inhibition (FP) | P10636 | K18 P301L tau heparin fibrillization, Alexa594 FP, 6 h | Potency, µM (series often up to 57.7 µM), actives largely listed as inhibitors | 280,000 tested, 0.39% active | AID 1468; further: nearly all actives have a fitted effect of over 55% in size
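Human K18 P301L fragment (15 uM unlabeled plus 0.24 uM Alexa 594-labeled) in 100 mM sodium acetate pH 7 with compound, aggregation induced by 20 uM heparin for 6 hr at 37 C. ThT (30 uM) added for 1 hr, then Alexa 594 FP read.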
Coupling enz = inhibits coupling enzyme system, counter-screen for aldolase hits; AID 2472; 290,000 tested, 0.67% active; coupling enzyme system counterscreen, AmpLite Red fluorescence; activity change, negative = inhibition, % at 58.2 µM, hits read low; in the data active means activity change below about -30%
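Coupling enzymes only (glyceraldehyde-3-phosphate) + compound, at 57.5 uM final, 10 min RT; add substrate/coupling/AmpLite Red mix, 20 min RT; fluorescence ex 525/em 598 nm. Actives flag coupling-system interference.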
Sfp inh = Sfp phosphopantetheinyl transferase inhibition; Q9F4F7; Potency, µM, usual class: inhibitors; 310,000 tested, 3.5% active; Biochemical Sfp PPTase activity, qHTS;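 further: the enzyme is Sfp with the accession as filed and its product quenches rhodamine fluorescence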
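After 15 min at room temperature with compound, 15 nM Sfp received 5 uM rhodamine-CoA plus 12.5 uM BHQ-2-ybbR (50 mM Hepes pH 7.6, 10 mM MgCl2). Rate came from the fluorescence difference over 30 min, ex 525/em 598 nm.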
G9a block = blocks human histone lysine methyltransferase G9a; Q96KQ7; G9a H3K9 monomethylation, AlphaScreen, 2 h; Potency, µM (doses to about 102 µM), actives largely listed as inhibitors; 350,000 tested, 8.8% active; further: nearly all actives have a fitted effect of over 75% in size
Target sequence (Q96KQ7 913-1193 limits assumed): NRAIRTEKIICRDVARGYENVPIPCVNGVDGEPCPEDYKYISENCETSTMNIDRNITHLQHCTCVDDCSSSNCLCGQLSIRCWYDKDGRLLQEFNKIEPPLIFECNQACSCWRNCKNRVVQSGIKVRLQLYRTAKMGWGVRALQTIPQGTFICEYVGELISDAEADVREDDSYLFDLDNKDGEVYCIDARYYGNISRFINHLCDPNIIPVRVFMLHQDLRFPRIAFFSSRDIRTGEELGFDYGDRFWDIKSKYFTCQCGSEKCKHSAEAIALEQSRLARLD
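AlphaScreen detection with an anti-monomethyl H3K9 antibody quantified product after a 2 h room-temperature reaction containing 500 nM biotinylated H3K9 peptide, 20 µM SAM and 20 nM enzyme, which had been preincubated 15 min with compound.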
Numbers stand for hits; – = inactive; ? = inconclusive; · = no result shown; [ ] = another dose, or the depositor's remark. Unless noted, the call rests on the fitted dose curve; in most records, active means well fitted curve in the direction sought with a large enough effect; inconclusive means small, poorly fitted or top-dose-only effect, or another doubt; inactive means no such curve, though single readings can be large; an effect the other way counts as inactive or inconclusive.

SMILES	Tau ThT inhib	Tau fluor cs	Tau FP inhib	Coupling enz	Sfp inh	G9a block
O=C1C=CC2=C3c4cc(O)c(O)cc4C[C@@]3(O)COC2=C1	8.91µM	?	?	–	31.6µM	·
O=C(CSc1n[nH]c(-c2cccnc2)n1)Nc1ccc([N+](=O)[O-])cc1	·	·	·	–	–	–
CC(=O)c1cccc(-n2nnnc2SCC(=O)N2CCCC2)c1	–	–	–	–	–	56µM
NC(=O)/C(=C\c1ccccc1)NC(=O)c1ccc(NC(=O)c2ccccc2)cc1	–	–	–	–	–	–
CCOc1ccc2nc3sc(C(=O)N4CCOCC4)c(N)c3cc2c1	7.1µM	?	?	–	32µM	?
c1ccc(Cn2nnc3c(Nc4ccc5c(c4)OCO5)nc(C4CC4)nc32)cc1	–	?	?	–	89.1µM	–
COc1ccc(C(N)=S)c(OC)c1	–	–	–	–	44.7µM	8.91µM
CC(C)(C)NCC(O)COc1ccccc1C1CCCC1 (stereo not drawn)	·	·	·	·	·	–
CCOC(=O)C1=C(C)NC(C)=C(C(=O)OCC)C1c1cccs1	–	?	–	–	–	–
OC(CNCCc1ccc(C(F)(F)F)cc1)COc1ccc2ccccc2c1 (stereo not drawn)	?	–	–	–	18µM	–
O=c1cc(-c2ccc(O)c(-c3c(O)cc(O)c4c(=O)cc(-c5ccc(O)cc5)oc34)c2)oc2cc(O)cc(O)c12	14.1µM	?	?	–	–	–
CCN(C(=O)COC(=O)CNC(=O)c1ccc2ccccc2c1)C1CCS(=O)(=O)C1 (stereo not drawn)	–	–	–	–	–	–
Cc1ccc(/C=N/n2c(-c3cccnc3)n[nH]c2=S)s1	–	–	–	–	35µM	0.79µM
Cc1nn(Cc2ccc(F)cc2)c2sc(C(=O)Nc3ccc(N4CCOCC4)cc3N3CCOCC3)cc12	?	?	?	–	–	11µM
Oc1cccc(NC(=S)N=Nc2c(O)[nH]c3ccccc23)c1	10µM	?	–	–	?	?
CC1CCCCC1NS(=O)(=O)c1ccc2c(c1)CC(=O)N2C (stereo not drawn)	·	·	·	–	–	·
CCOc1ccc(CCNC(=O)c2cccc(-n3c(C)nc4cccnc43)c2C)cc1	–	–	–	·	·	–
O=[N+]([O-])c1ccc(/C=N/n2cnc3ccccc32)s1	14µM	25µM[quencher]	–	–	–	–
COc1ccccc1NC1=NCC(=O)N1Cc1ccccc1	–	–	–	–	–	–[0.501 µM]
COc1ccc(-c2n[nH]c(=S)n2-c2ccc(Br)cc2)cc1OC	·	·	·	–	–	1.58µM
O=C(O)c1cccc2c1-c1ccccc1/C2=N\Nc1ccccc1	·	·	·	–	13µM	50µM
NC(=O)c1c(NC(=O)CSc2nc3c(c(C(F)(F)F)n2)CCc2ccccc2-3)sc2c1CCCC2	–	–	–	–	–	?
Cc1nnc(N/N=C/c2cc(C)n(-c3ccc(F)cc3)c2C)n1N	?	–	?	-42.2	44.7µM	?
CC(NS(C)(=O)=O)C(c1cccs1)N1CCN(Cc2ccccc2)CC1 (stereo not drawn)	–	–	–	–	–	–
CC(C)C(=O)Nc1ccc(N2CCN(c3ccc(F)cc3)CC2)cc1	?	–	–	–	–	–
SMILES	Tau ThT inhib	Tau fluor cs	Tau FP inhib	Coupling enz	Sfp inh	G9a block
COc1ccc2occ(C(=O)c3ccccc3)c2c1	–	–	–	–	?	–
COc1ccc(/C=C/c2cccc[n+]2C)c(O)c1	·	·	·	–	–	·
CCOC(=O)c1cnc(SCC(=O)c2ccccc2)nc1N	–	–	–	–	45µM	28µM
Cc1ccc(S(=O)(=O)N2CC=C(C(=O)NCc3ccc(F)cc3)CC2)cc1	–	–	–	–	?	22µM
Cc1cccn2cc(-c3cccc(NC(=O)C(C)C)c3)nc12	–	–	–	·	·	–
COc1ccccc1CN(Cc1cc2cc(C)ccc2[nH]c1=O)Cc1nnnn1Cc1ccco1	–	–	–	–	?	?
CC1CN(C(=S)NC(=O)c2ccccc2)CC(C)O1 (stereo not drawn)	·	·	·	·	–	71µM
CCOC(=O)c1[nH]c(C)c(/C(O)=C2\C(=O)C(=O)N(CCN(C)C)C2c2ccco2)c1C (stereo not drawn)	–	–	–	–	–	–[12.7 µM]
CC1=CC(c2ccc(Cl)cc2)n2nc(NC(=O)CCCC(=O)O)nc2N1 (stereo not drawn)	·	·	·	–	–	50µM
CN(CC(=O)Nc1cccc(F)c1)C(=O)c1ccc(-c2cccc(C(F)(F)F)c2)o1	·	·	·	·	·	17.8µM
CN1CCN(C(=S)NC(=O)c2ccco2)CC1	–	–	–	–	56µM	50µM
CC1CCc2noc(NC(=O)c3ccccc3[N+](=O)[O-])c2C1 (stereo not drawn)	?	?	–	·	·	16µM
CCc1cccc(NC(=O)Cn2c(=O)n(-c3ccccc3C)c(=O)c3c2c2cc(C)ccc2n3C)c1	–	–	–	·	·	–
Cc1nnc(NC(=O)c2ccc(S(=O)(=O)C(F)F)cc2)s1	–	–	–	–	–	–
COc1ccc(/C(O)=C2\C(=O)C(=O)N(Cc3ccco3)C2c2cc(OC)ccc2OC)cc1 (stereo not drawn)	?	–	?	–	?	–
Cc1ccccc1NC(=O)COC(=O)CCc1nc2ccccc2c(=O)[nH]1	–	–	–	–	–	45µM
O=C(Nc1cccc(-c2nnc(-c3ccco3)o2)c1)c1ccccc1	–	–	–	–	–	–
COc1ccc(OC)c(C2/C(=C(\O)c3ccc(OC)c(Cl)c3)C(=O)C(=O)N2CCN(C)C)c1 (stereo not drawn)	–	–	–	–	–	–[12.7 µM]
COc1ccc2[nH]c(C)c(CCNC(=S)Nc3cc(C)ccc3C)c2c1	–	–	–	–	–	–
Cc1ccc(C(=O)c2oc3ccccc3c2NC(=O)c2cc(-c3ccccc3)on2)cc1F	–	–	–	·	·	–
CCOC(=O)c1ccc(CSc2n[nH]c(C)n2)o1	–	–	–	–	–	79µM
CC(C)(C)C1CCc2c(sc(NC(=O)CSc3ncn[nH]3)c2C#N)C1 (stereo not drawn)	?	?	?	–	?	25µM
